PubChem BioAssay (NCATS)
Active and inactive are the calls of the source. Calls follow the shape of the full dose curve.

Tests used:
Assay in all cases: Confirmatory Screen for Target Class Profiling of Small Molecule Inhibitors of Methyltransferases (AID 1745852); as to activity change, negative = inhibition: % is scaled to controls: 0 for no effect and ±100 for the full control effect
[1] = molecular target: Catechol O-methyltransferase (Homo sapiens) (UniProt P21964); conditions: MTase-Glo luminescence, SAH detection, recombinant enzyme; measured here: COMT max response; stronger effect = lower value
[2] = molecular target: Guanidinoacetate N-methyltransferase (Homo sapiens) (UniProt Q14353); conditions: MTase-Glo luminescence, SAH detection, recombinant enzyme; activity change, negative = inhibition: at 57.3 µM (top of the series) unless noted; series mostly up to 57.3 µM
[3] = molecular target: Nicotinamide N-methyltransferase (Homo sapiens) (UniProt P40261); conditions: MTase-Glo luminescence, SAH detection, recombinant enzyme; measured here: NNMT max response; stronger effect = lower value
[4] = molecular target: Phenylethanolamine N-methyltransferase (Homo sapiens) (UniProt P11086); conditions: MTase-Glo luminescence, SAH detection, recombinant enzyme; measured here: PNMT max response; stronger effect = lower value
Potency is read from the fitted curve at half-maximal effect.

Sequence of Catechol O-methyltransferase (Homo sapiens) (P21964 whole entry, looked up): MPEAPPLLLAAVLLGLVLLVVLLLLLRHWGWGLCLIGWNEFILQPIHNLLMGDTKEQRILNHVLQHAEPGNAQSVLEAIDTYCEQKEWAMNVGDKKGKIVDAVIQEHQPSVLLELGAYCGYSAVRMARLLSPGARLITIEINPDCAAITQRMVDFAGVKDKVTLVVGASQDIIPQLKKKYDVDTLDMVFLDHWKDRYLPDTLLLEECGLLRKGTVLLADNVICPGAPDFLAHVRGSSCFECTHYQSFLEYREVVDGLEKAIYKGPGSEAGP
Sequence of Phenylethanolamine N-methyltransferase (Homo sapiens) (P11086 whole entry, looked up): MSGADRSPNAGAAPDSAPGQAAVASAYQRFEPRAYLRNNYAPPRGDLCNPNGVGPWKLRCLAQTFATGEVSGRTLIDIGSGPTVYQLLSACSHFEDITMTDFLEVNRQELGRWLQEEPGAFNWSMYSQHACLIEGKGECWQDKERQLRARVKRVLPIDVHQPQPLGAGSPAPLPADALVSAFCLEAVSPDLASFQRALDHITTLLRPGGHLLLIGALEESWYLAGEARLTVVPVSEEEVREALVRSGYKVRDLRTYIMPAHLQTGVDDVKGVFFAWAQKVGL
Sequence of Nicotinamide N-methyltransferase (Homo sapiens) (P40261 whole entry, looked up): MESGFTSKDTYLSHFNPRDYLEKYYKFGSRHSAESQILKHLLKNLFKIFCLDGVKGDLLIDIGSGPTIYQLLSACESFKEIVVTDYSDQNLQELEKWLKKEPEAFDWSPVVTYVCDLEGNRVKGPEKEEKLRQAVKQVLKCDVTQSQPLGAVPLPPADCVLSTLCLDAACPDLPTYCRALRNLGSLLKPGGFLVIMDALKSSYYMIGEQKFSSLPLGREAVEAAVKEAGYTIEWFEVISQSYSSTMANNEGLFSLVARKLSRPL

COc1ccc(CNc2cc3c(cn2)CN(C)CCN3)cc1OC
activity [1]: 6.61%
activity change, negative = inhibition [2]: 1.57% [at 85.7 µM]
activity [3]: 0.597%
activity [4]: 7.35%

Cc1ccc(C2Nc3c(ccc(C(=O)O)c3C)C3C=CCC32)cc1 (stereo not drawn)
activity [1]: -3.41%
Potency [2]: inactive
activity [3]: -1.48%
activity [4]: -1.34%

CC1CCN(CCCNC(=O)CCc2nnc3n(Cc4ccccc4Cl)c(=O)c4ccccc4n23)CC1
activity [1]: -11.4%
activity change, negative = inhibition [2]: -3.45%
activity [3]: -14.4%
activity [4]: -7.41%

CN(CCCNC(=O)Cn1ccc2cc(S(=O)(=O)N3CCCCC3)ccc21)C1CCCCC1
activity [1]: 1.24%
activity change, negative = inhibition [2]: 0.637%
activity [3]: -1.2%
activity [4]: 0.276%

Cc1ccc(NC(=O)N2CCc3c(c4ccccc4n3CC3CC3)C2)cc1
activity [1]: 6.89%
activity change, negative = inhibition [2]: 14.5%
activity [3]: 5.96%
activity [4]: 6.82%

Cn1c(=O)c2ccnn2c2ccc(C(=O)NCC3CCN(Cc4ccccc4F)CC3)cc21
activity [1]: 3.91%
activity change, negative = inhibition [2]: 6.11%
activity [3]: -38.8%
activity [4]: 2.1%

COc1cccc(NC(=O)Cn2c(=O)oc3cc(S(=O)(=O)N4CC(C)CC(C)C4)ccc32)c1 (stereo not drawn)
activity [1]: 3.17%
activity change, negative = inhibition [2]: 0%
activity [3]: -1.21%
activity [4]: -70.5%

COc1cccc([C@H]2Nc3ccc(S(=O)(=O)Nc4ccc(C)cc4C)cc3[C@H]3C=CC[C@H]32)c1
activity [1]: -17.4%
Potency [2]: 27.1 µM (active)
activity [3]: -21.2%
activity [4]: -27.1%

CCCC1c2cccn2CCN1C(=O)Nc1ccc(C)cc1Cl (stereo not drawn)
activity [1]: 0.596%
Potency [2]: inactive
activity [3]: -6.98%
activity [4]: -0.613%

CCOCCCN1C(=O)c2cc3c(OC)ccc(OC)c3n2CC1(C)C(=O)NC1CCCCC1 (stereo not drawn)
activity [1]: -8.08%
activity change, negative = inhibition [2]: -4.76%
activity [3]: -17.7%
activity [4]: -10.4%

COc1ccc(CC(=O)Nc2ccc3ncnc(N4CCCC4)c3c2)c(Cl)c1
activity [1]: -2.51%
activity change, negative = inhibition [2]: -0.581%
activity [3]: -30.7%
activity [4]: -8.25%

CC(C)c1nccn1CCCNC(=O)c1ccc(-c2cccc(F)c2)nc1
activity [1]: 4.81%
activity change, negative = inhibition [2]: 3.97%
activity [3]: 9.65%
activity [4]: -0.0651%
